The record followed here is publication PMC7862700, “An all-to-all approach to the identification of sequence-specific readers for epigenetic DNA modifications on cytosine”.

Test in all cases: DAPPL (digital affinity profiling via proximity ligation, sequencing); 10 mM Tris-HCl pH 7.5, 50 mM NaCl, 1 mM DTT, 4% glycerol, room temperature, 30 min; GST-TFs on glutathione beads, 16-mer random dsDNA library, 0.1% formaldehyde crosslink after washing; high values mean tight binding
Holding throughout (settings): protein: recombinant; tags: N-terminal GST; dsDNA, one strand shown

One assay addresses T1, ELK1 (Homo sapiens, UniProt P19419 1-428).
T1 sequence: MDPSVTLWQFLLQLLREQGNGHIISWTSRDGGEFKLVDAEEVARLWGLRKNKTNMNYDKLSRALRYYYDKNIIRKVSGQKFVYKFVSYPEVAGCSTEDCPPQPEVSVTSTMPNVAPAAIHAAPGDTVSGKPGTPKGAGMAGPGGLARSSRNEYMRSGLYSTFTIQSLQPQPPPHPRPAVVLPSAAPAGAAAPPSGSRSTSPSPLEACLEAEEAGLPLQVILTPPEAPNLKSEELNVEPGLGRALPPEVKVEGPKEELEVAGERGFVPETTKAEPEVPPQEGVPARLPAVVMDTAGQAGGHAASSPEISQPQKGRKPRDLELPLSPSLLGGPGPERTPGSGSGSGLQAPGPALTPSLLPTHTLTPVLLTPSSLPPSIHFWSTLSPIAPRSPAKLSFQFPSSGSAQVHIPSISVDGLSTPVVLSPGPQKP
Put shortly: (§1)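 Beads coated with glutathione captured GST-fused human transcription factors that had been expressed in yeast, and the factors were then given DNA barcodes and pooled with a tag-only sample. The pools were incubated with 200 nmole of a random double-stranded 16-mer DNA library in Tris/NaCl/DTT/glycerol buffer for 30 min at room temperature, washed, crosslinked with 0.1% formaldehyde and proximity-ligated with BsaI/T4 ligase at 37 °C for 1 h. PCR amplification and Illumina NextSeq500 sequencing came last. Binding signal is each hexamer's read frequency for a factor divided by its frequency for the tag-only sample.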

For a further assay, the target named is T2, GABPA (Homo sapiens, UniProt Q06546 1-454).
T2 sequence: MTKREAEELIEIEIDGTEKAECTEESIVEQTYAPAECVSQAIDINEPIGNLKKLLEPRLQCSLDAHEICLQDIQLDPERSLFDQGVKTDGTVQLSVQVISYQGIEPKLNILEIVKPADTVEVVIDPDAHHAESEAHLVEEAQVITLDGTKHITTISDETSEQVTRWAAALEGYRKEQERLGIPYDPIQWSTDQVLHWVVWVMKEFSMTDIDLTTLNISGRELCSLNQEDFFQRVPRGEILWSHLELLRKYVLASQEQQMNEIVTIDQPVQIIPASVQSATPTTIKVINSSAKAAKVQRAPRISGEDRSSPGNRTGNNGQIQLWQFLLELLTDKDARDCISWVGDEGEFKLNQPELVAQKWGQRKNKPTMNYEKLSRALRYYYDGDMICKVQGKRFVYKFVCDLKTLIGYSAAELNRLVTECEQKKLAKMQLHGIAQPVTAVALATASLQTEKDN
Put shortly: as §1

The next assay concerns the target T3, ERG (Homo sapiens, UniProt P11308 1-479).
T3 sequence: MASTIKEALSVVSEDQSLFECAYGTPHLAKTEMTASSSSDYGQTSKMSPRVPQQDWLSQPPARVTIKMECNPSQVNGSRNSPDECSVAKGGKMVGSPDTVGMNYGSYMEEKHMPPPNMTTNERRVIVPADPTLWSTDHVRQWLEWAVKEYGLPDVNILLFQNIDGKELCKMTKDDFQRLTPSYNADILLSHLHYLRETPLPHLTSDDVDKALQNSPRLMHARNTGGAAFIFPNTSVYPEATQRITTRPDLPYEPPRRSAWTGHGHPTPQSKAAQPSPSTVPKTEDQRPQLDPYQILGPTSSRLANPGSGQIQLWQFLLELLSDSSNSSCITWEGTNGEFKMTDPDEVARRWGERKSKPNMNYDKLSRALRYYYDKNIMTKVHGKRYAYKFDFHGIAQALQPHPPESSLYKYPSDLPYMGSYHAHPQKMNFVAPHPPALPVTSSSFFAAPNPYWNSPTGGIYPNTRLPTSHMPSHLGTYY
Put shortly: as §1

The target in a further assay is ELF1 (Homo sapiens, UniProt P32519 1-619). Put shortly: as §1
The target in another assay is ETV5 (Homo sapiens, UniProt P41161 1-510). The method in brief: as §1
The target of the next assay is T4, ELK4 (Homo sapiens, UniProt P28324-2 1-405).
T4 sequence: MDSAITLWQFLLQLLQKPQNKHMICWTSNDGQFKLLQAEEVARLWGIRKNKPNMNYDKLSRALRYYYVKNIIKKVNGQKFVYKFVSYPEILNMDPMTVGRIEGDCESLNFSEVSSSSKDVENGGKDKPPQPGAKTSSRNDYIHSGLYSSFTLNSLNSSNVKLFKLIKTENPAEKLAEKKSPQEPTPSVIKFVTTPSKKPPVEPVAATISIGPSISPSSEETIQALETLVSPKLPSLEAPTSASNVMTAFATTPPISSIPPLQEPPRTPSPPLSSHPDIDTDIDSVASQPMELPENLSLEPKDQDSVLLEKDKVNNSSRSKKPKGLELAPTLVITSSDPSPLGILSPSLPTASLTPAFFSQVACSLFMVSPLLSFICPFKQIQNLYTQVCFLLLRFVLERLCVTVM
Put shortly: as §1

For the next assay, the target named is T5, ETV2 (Homo sapiens, UniProt O00321 1-342).
T5 sequence: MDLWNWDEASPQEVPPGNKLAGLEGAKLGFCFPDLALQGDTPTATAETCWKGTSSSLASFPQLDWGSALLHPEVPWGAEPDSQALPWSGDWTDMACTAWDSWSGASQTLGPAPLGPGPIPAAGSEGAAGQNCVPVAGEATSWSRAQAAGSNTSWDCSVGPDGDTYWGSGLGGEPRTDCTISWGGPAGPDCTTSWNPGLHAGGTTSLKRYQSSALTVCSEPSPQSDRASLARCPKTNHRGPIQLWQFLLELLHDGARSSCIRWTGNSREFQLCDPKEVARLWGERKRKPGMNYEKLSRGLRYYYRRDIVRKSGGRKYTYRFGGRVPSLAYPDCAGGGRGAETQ
The method in brief: as §1

The target of a further assay is T6, ERF (Homo sapiens, UniProt P50548 1-548).
T6 sequence: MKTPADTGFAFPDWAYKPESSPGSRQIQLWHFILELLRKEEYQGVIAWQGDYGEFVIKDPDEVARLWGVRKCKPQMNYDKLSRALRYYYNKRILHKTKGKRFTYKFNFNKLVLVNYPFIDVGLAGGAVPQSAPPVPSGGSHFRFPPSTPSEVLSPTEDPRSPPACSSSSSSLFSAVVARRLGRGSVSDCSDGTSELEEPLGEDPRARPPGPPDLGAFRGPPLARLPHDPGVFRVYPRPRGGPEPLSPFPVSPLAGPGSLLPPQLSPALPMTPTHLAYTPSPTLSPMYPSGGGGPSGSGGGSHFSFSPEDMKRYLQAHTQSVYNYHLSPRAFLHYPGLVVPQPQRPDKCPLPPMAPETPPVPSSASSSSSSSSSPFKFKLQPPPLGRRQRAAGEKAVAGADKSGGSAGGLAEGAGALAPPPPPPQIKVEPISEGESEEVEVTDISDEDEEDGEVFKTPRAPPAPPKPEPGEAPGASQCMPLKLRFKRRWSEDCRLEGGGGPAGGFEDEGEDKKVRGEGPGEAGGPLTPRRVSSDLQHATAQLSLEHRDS
The method in brief: as §1

For the next assay, the target named is T7, ETV3L (Homo sapiens, UniProt Q6ZN32 1-361).
T7 sequence: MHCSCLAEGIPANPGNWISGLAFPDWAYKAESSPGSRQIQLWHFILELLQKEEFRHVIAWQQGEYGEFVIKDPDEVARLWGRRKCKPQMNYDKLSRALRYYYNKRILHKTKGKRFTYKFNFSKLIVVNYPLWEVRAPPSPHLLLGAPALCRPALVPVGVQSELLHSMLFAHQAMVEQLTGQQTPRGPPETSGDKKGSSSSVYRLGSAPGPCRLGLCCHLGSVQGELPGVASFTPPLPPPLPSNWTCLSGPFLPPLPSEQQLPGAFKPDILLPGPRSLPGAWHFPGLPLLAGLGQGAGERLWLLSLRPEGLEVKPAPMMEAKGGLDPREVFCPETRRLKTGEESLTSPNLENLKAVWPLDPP
Put shortly: as §1

A further assay concerns the target T8, SPDEF (Homo sapiens, UniProt O95238 1-335).
T8 sequence: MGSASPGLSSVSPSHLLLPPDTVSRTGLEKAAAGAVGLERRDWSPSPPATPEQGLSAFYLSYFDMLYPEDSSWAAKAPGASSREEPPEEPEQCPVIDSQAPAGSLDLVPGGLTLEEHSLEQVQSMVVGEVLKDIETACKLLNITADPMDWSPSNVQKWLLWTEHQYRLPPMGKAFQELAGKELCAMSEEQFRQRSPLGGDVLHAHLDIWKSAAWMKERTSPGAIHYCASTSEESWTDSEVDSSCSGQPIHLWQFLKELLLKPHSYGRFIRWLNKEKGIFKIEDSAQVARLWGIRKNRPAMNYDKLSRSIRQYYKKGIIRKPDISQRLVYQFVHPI
Put shortly: as §1

The target of a further assay is T9, ETV7 (Homo sapiens, UniProt Q9Y603 1-341).
T9 sequence: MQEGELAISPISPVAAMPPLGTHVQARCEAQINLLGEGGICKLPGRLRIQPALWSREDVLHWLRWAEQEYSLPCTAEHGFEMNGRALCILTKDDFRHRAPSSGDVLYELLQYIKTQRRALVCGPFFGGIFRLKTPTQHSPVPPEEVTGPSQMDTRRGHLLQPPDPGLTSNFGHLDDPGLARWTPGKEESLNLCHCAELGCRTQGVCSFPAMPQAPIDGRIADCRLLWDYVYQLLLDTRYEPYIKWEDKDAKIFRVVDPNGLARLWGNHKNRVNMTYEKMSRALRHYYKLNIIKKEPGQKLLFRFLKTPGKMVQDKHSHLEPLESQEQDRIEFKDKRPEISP
The method in brief: as §1

The target of a further assay is T10, ETV3 (Homo sapiens, UniProt P41162-2 1-143).
T10 sequence: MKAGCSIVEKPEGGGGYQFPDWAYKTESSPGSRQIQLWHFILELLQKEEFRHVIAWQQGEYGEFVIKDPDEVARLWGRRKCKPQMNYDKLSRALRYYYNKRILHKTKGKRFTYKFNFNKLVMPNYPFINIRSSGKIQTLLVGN
Put shortly: as §1

For the next assay, the target named is ETV6 (Homo sapiens, UniProt P41212 1-452). The method in brief:
as §1

The target of another assay is T11, FEV (Homo sapiens, UniProt Q99581 1-238).
T11 sequence: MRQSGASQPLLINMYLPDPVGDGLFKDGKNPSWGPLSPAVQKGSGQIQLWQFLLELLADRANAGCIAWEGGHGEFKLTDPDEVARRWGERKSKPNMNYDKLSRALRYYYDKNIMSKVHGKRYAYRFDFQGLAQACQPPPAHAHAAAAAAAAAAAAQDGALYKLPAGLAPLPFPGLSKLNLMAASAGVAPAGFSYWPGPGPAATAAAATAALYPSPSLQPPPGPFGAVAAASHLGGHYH
Put shortly:
as §1

The target in a further assay is ELF4 (Homo sapiens, UniProt Q99607 1-663). The method in brief: as §1
In the next assay the target is ETV1 (Homo sapiens, UniProt P50549 1-477). Put shortly: as §1
Sequence of ETV1 (P50549 whole entry): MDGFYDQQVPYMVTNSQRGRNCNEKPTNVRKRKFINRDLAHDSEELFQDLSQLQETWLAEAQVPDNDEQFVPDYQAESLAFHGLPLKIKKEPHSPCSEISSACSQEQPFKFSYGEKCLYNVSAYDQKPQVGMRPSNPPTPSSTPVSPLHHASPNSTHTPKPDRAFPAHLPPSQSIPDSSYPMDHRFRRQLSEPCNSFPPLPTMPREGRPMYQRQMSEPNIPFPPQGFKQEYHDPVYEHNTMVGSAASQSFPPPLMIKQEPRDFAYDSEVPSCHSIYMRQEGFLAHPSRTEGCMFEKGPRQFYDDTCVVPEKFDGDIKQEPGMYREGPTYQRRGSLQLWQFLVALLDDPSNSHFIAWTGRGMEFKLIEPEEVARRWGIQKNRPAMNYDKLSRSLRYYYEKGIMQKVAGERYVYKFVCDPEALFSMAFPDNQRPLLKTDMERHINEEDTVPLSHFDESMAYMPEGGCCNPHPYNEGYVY

Sequence of ELF1 (P32519 whole entry): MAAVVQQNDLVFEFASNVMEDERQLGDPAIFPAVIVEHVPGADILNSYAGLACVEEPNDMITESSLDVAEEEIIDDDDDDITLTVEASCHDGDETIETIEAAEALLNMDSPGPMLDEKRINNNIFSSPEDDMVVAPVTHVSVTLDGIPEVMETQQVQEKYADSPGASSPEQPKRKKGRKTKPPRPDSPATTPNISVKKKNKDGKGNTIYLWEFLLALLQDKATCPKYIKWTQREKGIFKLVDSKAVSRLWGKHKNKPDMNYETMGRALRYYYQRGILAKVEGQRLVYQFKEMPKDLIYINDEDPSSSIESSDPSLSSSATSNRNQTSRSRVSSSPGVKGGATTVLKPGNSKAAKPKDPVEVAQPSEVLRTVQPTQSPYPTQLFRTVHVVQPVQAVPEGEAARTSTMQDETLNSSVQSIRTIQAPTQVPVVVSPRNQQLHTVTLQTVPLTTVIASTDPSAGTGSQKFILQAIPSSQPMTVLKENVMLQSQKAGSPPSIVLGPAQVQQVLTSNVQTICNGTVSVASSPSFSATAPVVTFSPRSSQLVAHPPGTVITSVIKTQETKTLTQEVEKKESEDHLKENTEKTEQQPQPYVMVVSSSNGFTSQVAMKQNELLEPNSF
Sequence of ETV5 (P41161 whole entry): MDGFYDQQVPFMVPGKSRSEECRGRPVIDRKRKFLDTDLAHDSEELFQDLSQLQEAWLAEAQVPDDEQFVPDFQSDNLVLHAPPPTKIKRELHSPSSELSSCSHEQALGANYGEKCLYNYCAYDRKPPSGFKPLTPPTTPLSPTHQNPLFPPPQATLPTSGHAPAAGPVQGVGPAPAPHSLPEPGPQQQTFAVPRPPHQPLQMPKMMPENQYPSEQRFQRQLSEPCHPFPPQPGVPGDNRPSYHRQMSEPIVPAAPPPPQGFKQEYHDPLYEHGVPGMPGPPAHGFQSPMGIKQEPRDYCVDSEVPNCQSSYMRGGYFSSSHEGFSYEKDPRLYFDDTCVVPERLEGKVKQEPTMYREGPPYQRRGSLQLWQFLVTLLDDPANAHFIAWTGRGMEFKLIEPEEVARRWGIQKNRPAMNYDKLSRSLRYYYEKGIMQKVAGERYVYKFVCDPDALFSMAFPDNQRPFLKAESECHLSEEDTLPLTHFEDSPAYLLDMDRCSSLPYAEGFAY
Sequence of ELF4 (Q99607 whole entry): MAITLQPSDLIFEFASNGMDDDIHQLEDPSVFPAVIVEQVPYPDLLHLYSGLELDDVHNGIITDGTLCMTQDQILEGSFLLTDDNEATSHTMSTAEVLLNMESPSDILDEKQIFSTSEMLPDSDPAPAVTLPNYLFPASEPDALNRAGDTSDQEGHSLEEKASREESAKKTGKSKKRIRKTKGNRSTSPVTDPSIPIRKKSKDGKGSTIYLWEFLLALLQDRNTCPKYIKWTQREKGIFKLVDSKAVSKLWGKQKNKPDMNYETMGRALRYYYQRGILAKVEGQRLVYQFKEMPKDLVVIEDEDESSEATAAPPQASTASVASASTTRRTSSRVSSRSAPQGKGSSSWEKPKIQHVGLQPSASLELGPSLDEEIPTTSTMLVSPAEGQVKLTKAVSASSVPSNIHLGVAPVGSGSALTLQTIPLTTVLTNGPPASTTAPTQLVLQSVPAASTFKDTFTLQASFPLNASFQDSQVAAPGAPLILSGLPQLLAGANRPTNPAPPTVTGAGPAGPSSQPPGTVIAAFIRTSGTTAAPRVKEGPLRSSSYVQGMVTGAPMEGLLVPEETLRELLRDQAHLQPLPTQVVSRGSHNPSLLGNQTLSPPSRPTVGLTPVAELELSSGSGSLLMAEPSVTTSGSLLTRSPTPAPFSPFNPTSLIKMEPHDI
Sequence of ETV6 (P41212 whole entry): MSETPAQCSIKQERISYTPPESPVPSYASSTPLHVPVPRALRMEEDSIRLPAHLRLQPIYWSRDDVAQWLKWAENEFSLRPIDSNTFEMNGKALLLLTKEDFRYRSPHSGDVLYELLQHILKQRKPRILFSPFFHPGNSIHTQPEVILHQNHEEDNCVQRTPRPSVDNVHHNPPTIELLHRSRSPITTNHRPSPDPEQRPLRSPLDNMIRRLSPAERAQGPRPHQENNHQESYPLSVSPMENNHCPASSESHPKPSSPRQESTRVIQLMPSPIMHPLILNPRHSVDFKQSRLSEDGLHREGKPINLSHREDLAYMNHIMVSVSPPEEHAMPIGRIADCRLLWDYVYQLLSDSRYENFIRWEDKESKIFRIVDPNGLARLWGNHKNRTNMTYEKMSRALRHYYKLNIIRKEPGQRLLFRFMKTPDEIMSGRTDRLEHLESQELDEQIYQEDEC

CGTTGT: the binding signal with ELK1 is 1.09 fold enrichment (6-mer frequency, TF over GST control); in the assay with GABPA, 1 fold enrichment (6-mer frequency, TF over GST control); with ERG it was 1.02 fold enrichment (6-mer frequency, TF over GST control); with ELF1, 1.04 fold enrichment (6-mer frequency, TF over GST control); with ETV5, 1.01 fold enrichment (6-mer frequency, TF over GST control); in the assay with ELK4 it was 1.14 fold enrichment (6-mer frequency, TF over GST control). The binding signal was 1.13 fold enrichment (6-mer frequency, TF over GST control) with ETV2; 1.03 fold enrichment (6-mer frequency, TF over GST control) with ERF; 1.18 fold enrichment (6-mer frequency, TF over GST control) in the assay with ETV3L; 1.05 fold enrichment (6-mer frequency, TF over GST control) with SPDEF; 1.1 fold enrichment (6-mer frequency, TF over GST control) with ETV7; 1.07 fold enrichment (6-mer frequency, TF over GST control) in the assay with ETV3. In addition, in the assay with ETV6, the binding signal was 1 fold enrichment (6-mer frequency, TF over GST control).

On to GCACAC, for which the binding signal in the assay with ELF1 is 1.02 fold enrichment (6-mer frequency, TF over GST control); in the assay with FEV, 1.02 fold enrichment (6-mer frequency, TF over GST control); in the assay with ETV5, 1.02 fold enrichment (6-mer frequency, TF over GST control); in the assay with ELF4 it was 1.05 fold enrichment (6-mer frequency, TF over GST control); in the assay with ETV2, 1.01 fold enrichment (6-mer frequency, TF over GST control); with ETV1 it was 1 fold enrichment (6-mer frequency, TF over GST control). For the same sequence, the binding signal was 1.12 fold enrichment (6-mer frequency, TF over GST control) with ERF; 1.04 fold enrichment (6-mer frequency, TF over GST control) with ETV3L; 1.05 fold enrichment (6-mer frequency, TF over GST control) with ETV3.
